# High-throughput results as filed in PubChem.
# HCMV inh = qHTS Assay for inhibitors of the human cytomegalovirus (HCMV); activity change, negative = inhibition, % at 57.5 µM; 410,000 compounds, 4.5% hits; HFF cells, HCMV-luciferase reporter, 72 h; hits give low values; in the data active = activity change below about -60%; inconclusive = no clear call, values can overlap the other calls; inactive = above about -39%
#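 HFF cells seeded 16 h at 37C, treated with compounds, infected with luciferase-reporter HCMV at MOI 1 PFU/cell; luciferase read at 72 h post infection, normalized to buffer-only and Salinomycin controls.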
# FMDV inh = High Throughput Screening for Foot and Mouth Disease Virus Antivirals; AID 1159524, 2015; Potency, µM (titrated, usually from 57.9 µM), actives largely listed as inhibitors; FMDV antiviral cell-based qHTS; 410,000 compounds, 1.2% hits; calls by dose curve; tested in HEK293T cells; note: read-out not given here; nearly all actives have a fitted effect of over 45% in size
# HCV inhibitor = qHTS Assay for Inhibitors of Hepatitis C Virus (HCV); Huh7.5.1 HCVcc-Cre infection, luciferase reporter, 44 h; Potency, µM (titrated, usually from 41.8 µM), most hits filed as inhibitors; 340,000 compounds, 3.4% hits; AID 651820, 2012; active = well fitted inhibition curve with a large enough effect; inconclusive = small, poorly fitted or top-dose-only effect, or another doubt; inactive = no such curve, though single readings can be large or run the other way
#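 HCVcc-Cre virus at an moi near 0.5 was added right after compound to cells cultured 4 h from seeding (1,000 cells/well). Luciferase activity was determined 44 h later, 15 min after substrate addition at RT.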
# VACV mCherry inh = qHTS for Stage-Specific Inhibitors of Vaccinia Orthopoxvirus: mCherry Reporter Primary qHTS; Vaccinia virus mCherry reporter infection, fluorescence; 310,000 compounds, 0.63% hits; Potency, µM (highest dose often 36.5 µM), actives largely listed as inhibitors; AID 720579, 2013; calls by dose curve; tested in A549 cells; note: nearly all actives have a fitted effect of over 35% in size
# VACV Venus inh = qHTS for Stage-Specific Inhibitors of Vaccinia Orthopoxvirus: Venus Reporter Primary qHTS. Vaccinia virus Venus reporter expression, fluorescence. Potency, µM (highest dose often 36.5 µM), actives largely listed as inhibitors. 330,000 compounds, 0.46% hits. AID 720580, 2013; calls by dose curve; tested in A549 cells; note: nearly all actives have a fitted effect of over 30% in size
# Hits are given with their value; - = inactive; ? = inconclusive; . = no result given; [ ] = another dose, or the depositor's remark. Compounds with a hit are over-represented: about 7.3% of the library has one in this group of screens.
SMILES,HCMV inh,FMDV inh,HCV inhibitor,VACV mCherry inh,VACV Venus inh
O=C(CN(Cc1ccccc1)C(=O)CCC(=O)Nc1nccs1)NCc1ccc(F)cc1,-,-,-,-,-
Cc1noc(C)c1COc1ccc(C(=O)Nc2ccccc2)cc1,?,-,-,-,-
CCC(C(=O)Nc1cc(Cl)ccc1OC)c1ccccc1 (centres undefined),?,-,?,-,-
CCc1nc(N2CCN(CC(=O)NCC3CCCO3)CC2)c(C#N)c2c1COC(C)(C)C2 (centres undefined),-,-,-,.,.
Cc1nc(-c2cccc(S(=O)(=O)N3CCC(C(=O)NCc4ccccc4Cl)CC3)c2)no1,-,-,.,-,-
Cc1ccc(S(=O)(=O)N(C)C[C@@H]2Oc3ccc(NS(=O)(=O)c4ccccc4)cc3CC(=O)N([C@@H](C)CO)C[C@H]2C)cc1,-,-,0.56µM,-,-
COc1ccc(/C=C/c2cc(C(F)(F)F)[nH]c(=O)n2)cc1OC,-94.5,?,-,?,?
O=C(Nc1ccc(CN2CCS(=O)(=O)CC2)cc1)c1ccc(F)cc1,-,-,-,.,.
OC(COCC1COc2ccccc2O1)CN1CCN(c2ccccn2)CC1 (centres undefined),-65.7,-,?,?,-
Cc1ccc(CNS(=O)(=O)c2ccc3c(c2)n(C)c(=O)n3C)cc1,-66,-,?,-,-
CCN(C(=O)CSc1nc2ccccc2n1CC(=O)Nc1cccc(C#N)c1)c1ccccc1,-,-,.,-,-
CCOc1ccc(NC(=O)CN2C(=O)CCSc3ccc(S(=O)(=O)N4CCCC4)cc32)cc1,-,?,-,-[7.34 µM],-[7.34 µM]
CCC(=O)NCCc1cc2ccc(C)cc2[nH]c1=O,-,-,?,-,-
CN1CCN(S(=O)(=O)c2ccc(SCCOc3ccc(Cl)cc3)nc2)CC1,-,-,?,?,-
CCCOc1ccc(F)cc1-c1cc(C(=O)NCc2cccc(Cl)c2)[nH]n1,-,-,.,-,-
Cc1csc(NC(=O)Cc2coc3cc(C)c(C(C)C)cc23)n1,-88.9,?,10µM,.,-
CCOc1ccc(-c2cc(C(=O)NCCCn3ccnc3)c3ccccc3n2)cc1,-,-,-,.,.
COc1ccccc1C(=O)NNC1=C(C(=O)C(F)(F)F)CCC1,-99.8,.,?,-,-
CCCc1sc(N/N=C/c2ccccn2)nc1-c1ccc(F)cc1,.,.,?,11.2µM,?
S=C(NCc1ccco1)N1CCN(c2nc(-c3ccccc3)cs2)CC1,?,-,?,-,-
CC1=C/C(=N\OS(=O)(=O)c2ccccc2)C(C(C)C)=CC1=O,-82,28µM,?,-,-
COc1ccc(Cl)cc1NC(=O)CN1CCC(NC(=O)C2CC2)CC1,-76.5,-,-,-,-
Cc1ccc(C2SCC(C(=O)O)N2C(=O)c2ccc(F)cc2)cc1 (centres undefined),-,-,-,-,-
Cc1cc(NC(=O)c2ccc(Cn3nc(C)c(Br)c3C)o2)no1,-,.,-,-,-
N#Cc1nc(Cc2cccc3ccccc23)oc1NCCN1CCCCC1,-,-,11.2µM,.,.
SMILES,HCMV inh,FMDV inh,HCV inhibitor,VACV mCherry inh,VACV Venus inh
Nc1nc(=S)c2[nH]c(=S)[nH]c2[nH]1,-,-,-,?,-
O=C(Nc1nc(-c2ccc(S(=O)(=O)N3CCOCC3)cc2)cs1)c1ccccc1,-91.5,14.1µM,7.94µM,-,-
CC1(C)CC(=O)c2c(Cc3ccccc3)n[nH]c2C1,-,-,-,.,-
Cc1cccc(Oc2cc(NC(=O)c3ccccc3)cc([N+](=O)[O-])c2)c1,-64.5,?,?,-,?
COc1cc2c(c3oc(=O)cc(CC(=O)O)c13)CCC(C)(C)O2,-,-,10µM,.,.
O=C(Nc1ccc(-c2nc3ccc(NC(=O)c4cccs4)cc3[nH]2)cc1)c1cccs1,-83.5,?,?,-,-
Cc1ccc(C(=O)N2CCN(c3ccc(NC(=S)NC(=O)c4cccs4)cc3)CC2)cc1,-74,-,2.2µM,?,-
CC(=O)Nc1nc(COc2ccccc2)cs1,-,-,-,-,-
CC1CCCN(c2nc(NCc3ccco3)nc(N)c2[N+](=O)[O-])C1 (centres undefined),-102.0,-,?,?,?
CC(Sc1ncnc2sccc12)C(=O)Nc1ccc(C(N)=O)cc1 (centres undefined),-,-,-,.,.
COC1=C(OC)C(=O)C(CCCCCCCCCCO)=C(C)C1=O,-,.,.,.,.
COc1ccc(-c2ccc(NS(=O)(=O)c3ccccc3Cl)cc2)nn1,-,-,.,-,-
COc1ccc(CNC(=O)C(=O)c2cn(CC(=O)N3CCOCC3)c3ccccc23)cc1,-,-,-,.,.
CNc1ccc(/C=C2\COc3ccccc3C2=O)cc1[N+](=O)[O-],-,-,-,.,-
CCOc1ncccc1C(=O)OCC(=O)NCCc1ccc(S(N)(=O)=O)cc1,-,-,-,.,.
COC(=O)c1ccc(CN2CCC(CO)(Cc3ccccc3Cl)CC2)cc1,-,-,-,?,-
Cc1cc(SCC(=O)c2ccc(O)c(O)c2)nc2ccccc12,-70,-,?,-,-
COc1cccc(-c2c(-c3cc(OC)cc(OC)c3)n(C)c3ccc(-c4ccc5cc[nH]c5c4)cc23)c1,-,-,?,-,-
Cn1c2ccccc2c2cc([N+](=O)[O-])ccc21,-,-,?,-,-
O=C(CNC(=O)c1cccc(Br)c1)N/N=C/c1ccc[nH]1,?,-,3.2µM,-,-
OC1(c2ccccc2)CN(c2ccccc2)C2=[N+]1CCS2 (centres undefined),-62,?,?,-,-
COc1ccccc1C(CNC(=O)C(CCSC)NC(=O)c1ccccc1Cl)N1CCCC1 (centres undefined),-,-,-,-,-
C=C1CC(COc2cc(=O)oc3ccccc23)(c2ccccc2)OC1=O (centres undefined),-,14.1µM,?,?,?
